# Reference: PubChem BioAssay AID1159580 (chemical genetic matrix, 2015)
# In all, about 5,500 compounds went through this assay and about 2,000 (36%) were called active. Inconclusive results (about 18%) are left out. The list shows a part of the results. Unmarked numbers belong to inactive results. No stated cut-off is given here; in the data, active means normalized growth mostly below about 0.91 (no sharp cut-off); inconclusive means no clear call, values can overlap the other calls; inactive means mostly above about 0.92.
# Assay: chemical genetic growth profiling, strain panel (AID 1159580);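 further: tested at 20 µM; growth read once vehicle control cultures reached saturation at 30 °C; 1 = growth at the plate median or of vehicle wells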
# Details: S. cerevisiae deletion strains, growth OD
# [1] = locus YAL013W, strain DEP1, stronger effect = lower value
# [2] = locus YBR229C, strain ROT2, stronger effect = lower value
# [3] = locus YDL101C, strain DUN1, stronger effect = lower value
# [4] = locus YDR150W, strain NUM1, stronger effect = lower value
# [5] = locus YEL061C, strain CIN8, stronger effect = lower value
# [6] = locus YGR078C, strain PAC10, stronger effect = lower value
# [7] = locus YHR030C, strain SLT2, stronger effect = lower value
# [8] = locus YHR087W, strain rtc3, stronger effect = lower value
# [9] = locus YJR043C, strain POL32, stronger effect = lower value
# [10] = locus YJR075W, strain HOC1, stronger effect = lower value
# [11] = locus YLR039C, strain RIC1, stronger effect = lower value
# [12] = locus YLR058C, strain SHM2 (second series), stronger effect = lower value
# [13] = locus YLR085C, strain ARP6, stronger effect = lower value
# [14] = locus YLR262C, strain YPT6, stronger effect = lower value
# [15] = locus YML094W, strain GIM5, stronger effect = lower value
# [16] = locus YMR219W, strain ESC1, stronger effect = lower value
# [17] = locus YMR263W, strain SAP30, stronger effect = lower value
# [18] = locus YNL153C, strain GIM3, stronger effect = lower value
# [19] = locus YNL298W, strain CLA4 (second series), stronger effect = lower value
# [20] = locus YNL322C, strain KRE1, stronger effect = lower value
# [21] = locus YNR030W, strain Alg12, stronger effect = lower value
# [22] = locus YPL055C, strain LGE1, stronger effect = lower value
# [23] = locus YPL241C, strain CIN2, stronger effect = lower value
# [24] = locus YPR135W, strain CTF4, stronger effect = lower value
smiles,measurement,setting,value
COCc1cc(=O)n2[nH]c(C(C)(C)C)cc2n1,normalized growth,[1],1.01
same,normalized growth,[2],0.986
same,normalized growth,[3],0.996
same,normalized growth,[4],1.04
same,normalized growth,[5],0.939
same,normalized growth,[6],1.01
same,normalized growth,[7],1.07
same,normalized growth,[8],1.01
same,normalized growth,"locus YJL187C, strain SWE1, stronger effect = lower value",0.162 (active)
same,normalized growth,[9],1.04
same,normalized growth,[10],1.01
same,normalized growth,[11],1.02
same,normalized growth,[12],0.988
same,normalized growth,[13],0.959
same,normalized growth,[14],1.03
same,normalized growth,[15],0.986
same,normalized growth,[16],0.996
same,normalized growth,[17],1.04
same,normalized growth,[18],1.02
same,normalized growth,[19],0.965
same,normalized growth,[20],0.999
same,normalized growth,[21],1.01
same,normalized growth,[22],1.08
same,normalized growth,[23],0.977
same,normalized growth,[24],1.14
c1ccc(CN2CCC(n3nnc4cccnc43)CC2)cc1,normalized growth,[1],0.995
same,normalized growth,[2],1.01
same,normalized growth,"locus YCL061C, strain MRC1, stronger effect = lower value",1.02
same,normalized growth,[3],0.987
same,normalized growth,"locus YDL134C, strain PPH21, stronger effect = lower value",0.993
same,normalized growth,[4],0.997
same,normalized growth,[5],1.01
same,normalized growth,[6],1.01
same,normalized growth,"locus YGR229C, strain SMI1, stronger effect = lower value",0.997
same,normalized growth,[7],0.995
same,normalized growth,[8],1.01
same,normalized growth,[9],1.01
same,normalized growth,[10],1
same,normalized growth,[11],1
same,normalized growth,[12],1.04
same,normalized growth,[13],0.995
same,normalized growth,[14],0.957
same,normalized growth,[15],0.984
same,normalized growth,[16],1
same,normalized growth,[17],1.01
same,normalized growth,[18],1.01
same,normalized growth,[19],0.965
same,normalized growth,[20],0.996
same,normalized growth,[21],1.01
same,normalized growth,[22],1.03
same,normalized growth,[23],0.983
same,normalized growth,[24],1.01
Clc1ccc(CN2CCN(c3cccc4[nH]ccc34)CC2)cc1Cl,normalized growth,"locus YAR019C, strain CDC15, stronger effect = lower value",0.997
same,normalized growth,"locus YBL105C, strain PKC1, stronger effect = lower value",0.993
same,normalized growth,"locus YBR135W, strain CKS1, stronger effect = lower value",0.995
same,normalized growth,"locus YBR136W, strain MEC1, stronger effect = lower value",0.994
same,normalized growth,"locus YBR160W, strain CDC28, stronger effect = lower value",0.986
same,normalized growth,"locus YDL017W, strain CDC7, stronger effect = lower value",0.994
same,normalized growth,"locus YDL028C, strain MPS1, stronger effect = lower value",0.999
same,normalized growth,[3],0.988
same,normalized growth,"locus YDL108W, strain KIN28, stronger effect = lower value",0.983
same,normalized growth,"locus YDL132W, strain cdc53, stronger effect = lower value",0.993
same,normalized growth,"locus YDL214C, strain PRR2, stronger effect = lower value",0.962
same,normalized growth,"locus YDR052C, strain DBF4, stronger effect = lower value",0.996
same,normalized growth,"locus YDR054C, strain cdc34, stronger effect = lower value",0.993
same,normalized growth,"locus YDR226W, strain ADK1, stronger effect = lower value",0.984
same,normalized growth,"locus YDR477W, strain SNF1, stronger effect = lower value",0.972
same,normalized growth,"locus YER123W, strain YCK3, stronger effect = lower value",0.917
same,normalized growth,"locus YER133W, strain GLC7, stronger effect = lower value",0.977
same,normalized growth,"locus YFL009W, strain cdc4, stronger effect = lower value",0.986
same,normalized growth,"locus YFL029C, strain CAK1, stronger effect = lower value",0.994
same,normalized growth,"locus YFR003C, strain YPI1, stronger effect = lower value",0.992
same,normalized growth,"locus YFR019W, strain FAB1, stronger effect = lower value",0.971
same,normalized growth,"locus YFR028C, strain CDC14, stronger effect = lower value",0.991
same,normalized growth,"locus YGR040W, strain KSS1, stronger effect = lower value",0.962
same,normalized growth,"locus YGR052W, strain FMP48, stronger effect = lower value",1.1
same,normalized growth,"locus YGR092W, strain DBF2, stronger effect = lower value",0.942
same,normalized growth,[7],1.16 [resistant] (active)
same,normalized growth,"locus YHR079C, strain IRE1, stronger effect = lower value",1.11
same,normalized growth,"locus YHR082C, strain KSP1, stronger effect = lower value",1.09
same,normalized growth,"locus YHR205W, strain SCH9, stronger effect = lower value",0.974
same,normalized growth,"locus YIL147C, strain SLN1, stronger effect = lower value",0.992
same,normalized growth,"locus YJL095W, strain BCK1, stronger effect = lower value",1.1
same,normalized growth,"locus YJL128C, strain PBS2, stronger effect = lower value",0.946
same,normalized growth,"locus YJL157C, strain FAR1, stronger effect = lower value",0.968
same,normalized growth,"locus YJR016C, strain ILV3, stronger effect = lower value",0.993
same,normalized growth,"locus YJR066W, strain TOR1 (second series), stronger effect = lower value",0.958
same,normalized growth,"locus YJR066W, strain TOR1, stronger effect = lower value",1.13
same,normalized growth,"locus YKL048C, strain ELM1, stronger effect = lower value",0.988
same,normalized growth,"locus YKL067W, strain YNK1, stronger effect = lower value",0.982
same,normalized growth,"locus YKL101W, strain HSL1, stronger effect = lower value",0.968
same,normalized growth,"locus YKL193C, strain SDS22, stronger effect = lower value",0.992
same,normalized growth,"locus YKL203C, strain TOR2, stronger effect = lower value",1.04
same,normalized growth,"locus YLR113W, strain HOG1, stronger effect = lower value",1.07
same,normalized growth,"locus YLR133W, strain CKI1, stronger effect = lower value",0.977
same,normalized growth,"locus YLR403W, strain SFP1, stronger effect = lower value",0.965
same,normalized growth,"locus YML070W, strain DAK1, stronger effect = lower value",0.964
same,normalized growth,"locus YMR001C, strain CDC5, stronger effect = lower value",0.993
same,normalized growth,"locus YMR205C, strain PFK2 (second series), stronger effect = lower value",0.976
same,normalized growth,"locus YMR277W, strain FCP1, stronger effect = lower value",1
same,normalized growth,"locus YNL006W, strain LST8, stronger effect = lower value",0.999
same,normalized growth,"locus YNL020C, strain ARK1, stronger effect = lower value",0.981
same,normalized growth,"locus YNL161W, strain CBK1, stronger effect = lower value",0.998
same,normalized growth,"locus YNL183C, strain NPR1, stronger effect = lower value",1.11
same,normalized growth,"locus YNL207W, strain RIO2, stronger effect = lower value",0.993
same,normalized growth,"locus YNL222W, strain SSU72, stronger effect = lower value",0.992
same,normalized growth,"locus YNL307C, strain MCK1 (second series), stronger effect = lower value",0.995
same,normalized growth,"locus YOL078W, strain AVO1, stronger effect = lower value",0.996
same,normalized growth,"locus YOL136C, strain PFK27, stronger effect = lower value",0.974
same,normalized growth,"locus YOR061W, strain CKA2, stronger effect = lower value",0.955
same,normalized growth,"locus YOR119C, strain RIO1, stronger effect = lower value",1.03
same,normalized growth,"locus YOR231W, strain MKK1, stronger effect = lower value",1.08
same,normalized growth,"locus YOR329C, strain SCD5, stronger effect = lower value",0.999
same,normalized growth,"locus YPL031C, strain PHO85, stronger effect = lower value",0.977
same,normalized growth,"locus YPL153C, strain RAD53, stronger effect = lower value",0.97
same,normalized growth,"locus YPL204W, strain HRR25, stronger effect = lower value",0.979
same,normalized growth,"locus YPL209C, strain IPL1, stronger effect = lower value",0.997
same,normalized growth,"locus YPL256C, strain CLN2, stronger effect = lower value",1.07
same,normalized growth,"locus YPR025C, strain CCL1, stronger effect = lower value",0.995
same,normalized growth,"locus YPR106W, strain ISR1, stronger effect = lower value",0.99
same,normalized growth,"locus YPR111W, strain DBF20, stronger effect = lower value",0.992
same,normalized growth,"strain NNK1, stronger effect = lower value",0.993
same,normalized growth,"strain TSCII, stronger effect = lower value",1
